Assay outcomes as filed in PubChem.
EPAC2 ag – activates human EPAC2 exchange factor; 0.079% of 360,000 active; EPAC2 activation, biochemical qHTS; response scale: 100% = 6.5 mM cAMP response; AID 720711; Potency, µM (doses to about 154 µM), for inactives: at the top dose activation, most hits filed as activators; note: nearly all actives have a fitted effect of over 50% in size
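Readout is BODIPY fluorescence (480 nm excitation, 540 nm emission), which falls as labeled GDP is exchanged off Rap1B. EPAC2 at 100 nM acted on 250 nM RAP1B-BODIPY-GDP with 50 uM GDP present.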
EPAC1 antag – EPAC1 (human) antagonism. O95398. EPAC1 GEF assay, Rap1b-BODIPY-GDP exchange fluorescence. Potency, µM (highest dose often 115 µM), inactives show at the highest dose activity change, negative = inhibition, hits mostly inhibitors. 0.14% of 360,000 active;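 note: plate controls were vehicle for no effect and positive control for full effect; nearly all actives have a fitted effect of over 50% in size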
EPAC1 ag – EPAC1 (human) agonism; O95398; EPAC1 agonist qHTS, biochemical assay; response scale: 100% = response to 6.5 mM cAMP; Potency, µM (doses to about 154 µM), for the others: at the highest dose activation, usual class: activators; 0.073% of 360,000 active; note: nearly all actives have a fitted effect of over 60% in size
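Nucleotide exchange by EPAC1 (100 nM) on Rap1B–BODIPY-GDP (250 nM) in the presence of 50 uM GDP is tracked fluorescently at 480/540 nm over 30 min. Signals are normalized to a 6.5 mM cAMP control.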
USP1 inh – inhibitors of human USP1/UAF1 deubiquitinase | recombinant USP1/UAF1, Ub-Rhodamine cleavage fluorescence | O94782 | 0.23% of 390,000 active | Potency, µM (highest dose often 57.1 µM), for inactives: at the highest dose activity change, negative = inhibition, usual class: inhibitors; note: % is set by controls: 0 for no effect and ±100 for the full control effect; nearly all actives have a fitted effect of over 60% in size
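1 nM enzyme complex + cpd, 15 min RT; start with Ub-Rho 150nM final; kinetic fluorescence ex 480/em 540, 6 reads q60 s. Buffer 50mM HEPES pH 7.8, 0.5mM EDTA, 0.1 mg/ml BSA, 1mM TCEP, 0.01% Tween-20.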
EPAC2 antagonist – EPAC2 (human) antagonism; Q8WZA2; EPAC2 GEF exchange of Rap1B-BODIPY-GDP, fluorescence; Potency, µM (top dose mostly 114 µM), without a hit: top-dose activity, negative = inhibition, hits mostly inhibitors; 0.18% of 360,000 active; note: % is set by controls: 0 for no effect and ±100 for the full control effect; nearly all actives have a fitted effect of over 45% in size
Numbers without * were called inactive. The list is not random: actives were taken first. Their share in the collection is about 0.49%. Calls come from the whole dose curve; as a rule, active = well fitted curve in the direction sought with a large enough effect; inconclusive = small, poorly fitted or top-dose-only effect, or another doubt; inactive = no such curve, though single readings can be large; an effect the other way counts as inactive or inconclusive. Potency is the fitted concentration of half-maximal effect.

`Cc1[nH]c(=O)nc(NN=Cc2ccc(Cl)cc2)c1C(=O)Nc1ccc(Cl)cc1` gave EPAC2 ag 32µM*, EPAC1 antag 2%, EPAC1 ag -5%, USP1 inh -19% and EPAC2 antagonist 20%.
CCOC(=O)Nc1ccc(NCc2ccc(F)cc2)nc1N was read as EPAC2 ag 10%, EPAC1 antag inconclusive, EPAC1 ag 14%, USP1 inh 22µM* and EPAC2 antagonist inconclusive.
For Cc1cccc(OCC(=O)Nc2ccc(OCc3cc(=O)n4cc(C)ccc4n3)cc2)c1 the results were USP1 inh -13%.
COc1cc(NC(=O)c2cc3nc(-c4ccccc4)cc(-c4ccccc4)n3n2)cc(OC)c1OC was read as EPAC2 ag 18%, EPAC1 antag 56µM*, EPAC1 ag 7%, USP1 inh -13% and EPAC2 antagonist -15%.
`COc1cc(C)nc(N2CCCC(C(=O)Nc3cc(Cl)ccc3OC)C2)n1` (configuration not stated) gave EPAC2 ag -20%, EPAC1 antag 2%, EPAC1 ag 12%, USP1 inh 4% and EPAC2 antagonist 25µM*.
For O=C1C(=O)c2ccccc2C(O)=C1c1ccccc1F the results were EPAC2 ag 2%, EPAC1 antag -11%, EPAC1 ag -5%, USP1 inh 5% and EPAC2 antagonist -11%.
O=C1NC(=S)S/C1=C\c1ccc(SCc2ccco2)o1 was read as EPAC2 ag 9%, EPAC1 antag inconclusive, EPAC1 ag 10%, USP1 inh inconclusive and EPAC2 antagonist 45µM*.
COc1cccc2c1C(=O)c1c(O)c3c(c(O)c1C2=O)C[C@](O)(C(C)=O)C[C@H]3O[C@@H]1C[C@@H](N)[C@@H](O)[C@@H](C)O1 was read as EPAC2 ag 0%, EPAC1 antag 41%, EPAC1 ag 5%, USP1 inh 13µM* and EPAC2 antagonist 53%.
CC(=O)c1ccc(Oc2ncnc3c2oc2ccccc23)cc1 was read as USP1 inh 6%.
COc1cc2c(cc1OC)C(COc1ccc(F)cc1)N(C(C)=O)CC2 (configuration not stated) was read as EPAC2 ag 2%, EPAC1 antag 6%, EPAC1 ag -5%, USP1 inh -12% and EPAC2 antagonist inconclusive.
Screening Cc1ccc(NC(=O)CN2C(=O)c3cccnc3Oc3ccc(Cl)cc32)cc1 returned USP1 inh -26%.
CCc1ccccc1NC(=O)CN1C(=O)c2cccnc2Oc2ccc(Cl)cc21 was read as USP1 inh -32%.
`Oc1ccc(NCc2ccc(OCc3ccccc3Cl)cc2)cc1` gave USP1 inh 32µM*.
`CN(CCc1ccccn1)C(=O)Nc1ccc(F)cc1` gave EPAC2 ag 6.3µM*, EPAC1 antag 4%, EPAC1 ag 1%, USP1 inh -7% and EPAC2 antagonist 5%.
`Cc1cc(Cl)ccc1NC(=O)CCS(=O)(=O)c1ccc2c(c1)CC(C)N2C(=O)C1CC1` (configuration not stated) gave USP1 inh 0%.
Screening O=c1c(CO)cc(CO)cc(CO)c1O returned EPAC2 ag 8%, EPAC1 antag 3%, EPAC1 ag 7%, USP1 inh -1% and EPAC2 antagonist 5%.
For CCSc1nn(CC(=O)Nc2cccc(CC)c2)c(N)c1S(=O)(=O)c1ccccc1 the results were USP1 inh -6%.
Screening CCOC(=O)N1CCN(C2=C(NS(=O)(=O)c3ccc(C)cc3)C(=O)c3ccccc3C2=O)CC1 returned EPAC2 ag 24%, EPAC1 antag -29%, EPAC1 ag 11%, USP1 inh 22µM* and EPAC2 antagonist -18%.
Screening CCOC(=O)C1=C(C)OC2(O)c3ccccc3C(=O)C12O (configuration not stated) returned EPAC2 ag inconclusive, EPAC1 antag inconclusive, EPAC1 ag 1%, USP1 inh 13µM* and EPAC2 antagonist -27%.
